Consider 22 compounds from PubChem BioAssay (Tox21).

Each structure is given as a SMILES string. Results filed as inconclusive are left out. Values without a mark were called inactive. Active and inactive are the calls of the source. Calls come from the whole dose curve; as a rule, active = well fitted curve in the direction sought with a large enough effect in the repeat runs; inconclusive = weak or mixed curves; inactive = no such curve, though single readings can be large; an effect the other way counts as inactive or inconclusive.

Experiment [1] can be described thus: A CellTox Green Cytotoxicity Assay to monitor cytotoxicity in HepG2 cells - 32 hour (AID 1224883). Note: nearly all actives have a fitted effect of over 50% in size. The essentials: (§1)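 Real-time, homogeneous cytotoxicity readout: dead-cell DNA staining by CellTox Green in HepG2 monolayers, fluorescence measured at timed intervals up to 40 h of continuous compound exposure.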
Experiment [2] in a line: A CellTox Green Cytotoxicity Assay to monitor cytotoxicity in HEK293 cells - 8 hour (AID 1224884). Note: nearly all actives have a fitted effect of over 35% in size. The essentials:
(§2)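 Cytotoxicity was tracked continuously in HEK293 cells by a DNA-binding dye excluded from viable cells. Compounds were transferred in DMSO 5 h after seeding; fluorescence was recorded at intervals up to 40 h.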

Experiment [3] is described as follows: qHTS RealTime-Glo MT Cell Viability Assay in HEK293 cells - 8 hour (AID 1224887). Note: nearly all actives have a fitted effect of over 50% in size. The essentials:
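Nonlytic bioluminescent viability monitoring. HEK293 at 600 cells/well with reagent; 5 h settle; compound transfer by pintool; plates held at 37 C and read at set time points.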
For orientation: In qHTS, concentration-response curves come from the screen itself.

A short description of experiment [4]: A CellTox Green Cytotoxicity Assay to monitor cytotoxicity in HEK293 cells - 16 hour (AID 1224888). Note: nearly all actives have a fitted effect of over 35% in size. Summed up: as §2
Experiment [5] in a line: qHTS assay to identify small molecule antagonists of the estrogen receptor alpha (ER-alpha) signaling pathway using the BG1 cell line in the presence of 0.1 nM 17-beta-estradiol - cell viability counter screen (AID 1259241). Note: nearly all actives have a fitted effect of over 40% in size. The essentials: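 VM7Luc4E2 cells (endogenous full-length ER-alpha, 4xERE-luciferase), cultured 5 days in charcoal-stripped serum, exposed to compounds with 0.1 nM 17beta-estradiol (final) for 22 hr at 37C. Viability read in same wells as live-cell protease fluorescence after 30 min.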

The nature of experiment [6]: qHTS RealTime-Glo MT Cell Viability Assay in HepG2 cells - 0 hour (AID 1224889). Note: nearly all actives have a fitted effect of over 50% in size. The essentials:
(§3)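 qHTS, HepG2, 600 cells/well, RealTime-Glo (NanoLuc + prosubstrate) added with cells; 5 h preincubation; DMSO compound addition; 37 C; luminescence at 0/8/16/24/32/40 h.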

Experiment [7] can be described thus: A CellTox Green Cytotoxicity Assay to monitor cytotoxicity in HepG2 cells - 8 hour (AID 1224890). Note: nearly all actives have a fitted effect of over 45% in size. Summed up:
as §1

Experiment [8] in a line: qHTS assay to identify small molecule antagonists of the androgen receptor (AR) signaling pathway using the MDA cell line in the presence of 0.5 nM R1881 - cell viability counter screen (AID 1259242). Note: nearly all actives have a fitted effect of over 45% in size. Summed up: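 Cytotoxicity toward MDA-kb2 cells is measured by CellTiter-Fluor live-cell protease fluorescence after 16 hr compound exposure at 37C in the presence of 0.5 nM R1881 stimulator.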

A short description of experiment [9]: qHTS RealTime-Glo MT Cell Viability Assay in HEK293 cells - 24 hour (AID 1224886). Note: nearly all actives have a fitted effect of over 50% in size. The essentials:
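Assay medium contained NanoLuc luciferase plus cell-permeant prosubstrate, added with HEK293 cells at 600 cells/well. After 5 h at 37 C/5% CO2 compounds were added; plates stayed at 37 C for 40 h with serial luminescence reads.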

Experiment [10] can be described thus: qHTS RealTime-Glo MT Cell Viability Assay in HepG2 cells - 16 hour (AID 1224885). Note: nearly all actives have a fitted effect of over 50% in size. Summed up: as §3
Potency is the fitted concentration of half-maximal effect.

For the compound `CSc1ccc2c(c1)C(N1CCN(C)CC1)Cc1ccccc1S2` (stereo not given), the Potency in experiment [1] was 23.9 µM (active). Besides, the Potency entry in experiment [2], in [3], in [4] and in experiment [5] was “inactive” each time.
As to `CCCCCCCCOc1ccccc1C(=O)Nc1ccc(C(=O)OCC[N+](C)(CC)CC)cc1`, the Potency is 23.9 µM (active) in experiment [1], 23.9 µM (active) in experiment [2], 23.9 µM (active) in [4] and 26.8 µM (active) in [7]. Moreover, the Potency result in experiment [3], in experiment [6], in [5] and in experiment [8] was “inactive” in each case.
Consider `C=C(C)C(=O)OCC[N+](C)(C)C`, for which the Potency result in experiment [1], in [2], in [9], in experiment [4], in experiment [6] and in experiment [5] was “inactive” in each case. For the same compound, in [8], the Potency result was “inactive”.
On to `C/C=C1/C(=O)C[C@H]2[C@@H]3CCC4=CC(=O)CC[C@]4(C)[C@H]3CC[C@]12C`, for which the figures for the Potency in experiment [1], in experiment [9] and in experiment [6] were 48.8 µM (active), 48.8 µM (active) and 0.435 µM (active), respectively. Moreover, the Potency entry in [2], in [4], in experiment [5] and in [8] was “inactive” throughout.
As to `c1cc(C(c2ccc(OCC3CO3)cc2)c2ccc(OCC3CO3)cc2)ccc1OCC1CO1` (stereo not given), the Potency entry in experiment [1], in [2], in experiment [3], in [4], in experiment [6] and in [7] was “inactive” each time. For the same compound, the Potency entry in experiment [5] and in experiment [8] was “inactive” in each case.
As to `Oc1cccc(-c2c3nc(c(-c4cccc(O)c4)c4ccc([nH]4)c(-c4cccc(O)c4)c4nc(c(-c5cccc(O)c5)c5ccc2[nH]5)CC4)C=C3)c1`, the Potency entry in experiment [1], in experiment [2], in experiment [4], in experiment [6] and in experiment [7] was “inactive” in each case. For the same compound, the Potency in experiment [9] was 23.9 µM (active); in experiment [5], 3.35 µM (active); in experiment [8], 7.5 µM (active).
`CCOC(=O)c1nc(C(Cl)(Cl)Cl)n(-c2ccc(Cl)cc2Cl)n1`: the Potency result in [1], in experiment [2], in experiment [9], in [4], in [6] and in [5] was “inactive” each time.
As to `Fc1ccc([C@@H]2CCNC[C@H]2COc2ccc3c(c2)OCO3)cc1`, the Potency in [1] was 26.8 µM (active). The Potency entry in experiment [2], in experiment [3], in experiment [4], in experiment [5] and in [8] was “inactive” in each case.
Regarding `CCCCCCCC(=O)[O-].CCCCCCCC(=O)[O-].[Zn+2]`, the Potency result in [1], in experiment [2], in [9], in [4], in experiment [6] and in [7] was “inactive” in each case. Also, the Potency entry in [5] and in experiment [8] was “inactive” in each case.
Regarding `CC[C@@]1(O)C(=O)OCc2c1cc1n(c2=O)Cc2c-1nc1ccccc1c2/C=N/OC(C)(C)C`, the figures for the Potency in [1] and in [9] were 1.07 µM (active) and 0.0239 µM (active), respectively. Also, the Potency result in experiment [2], in [4], in [6], in experiment [7], in [5] and in experiment [8] was “inactive” each time.
In the case of `O=C1c2c(O)ccc(Nc3ccc(CCO)cc3)c2C(=O)c2c([N+](=O)[O-])ccc(O)c21`, the Potency result in [1], in experiment [2] and in [4] was “inactive” each time.
Consider `CCCN(CCC)C(=O)C(CCC(=O)OCCCN1CCN(CCOC(=O)Cc2c(C)n(C(=O)c3ccc(Cl)cc3)c3ccc(OC)cc23)CC1)NC(=O)c1ccccc1` (stereo not given), for which the Potency in experiment [1] was 23.9 µM (active); in experiment [5] it was 13.3 µM (active). Also, the Potency result in [2], in experiment [4] and in experiment [6] was “inactive” each time.
On to `CC(C)(C)c1ccc(C(=O)CCCN2CCC(OC(c3ccccc3)c3ccccc3)CC2)cc1`, for which the Potency in [1] is 21.3 µM (active); in [10] it was 21.3 µM (active); in experiment [9], 8.49 µM (active); in experiment [3] it was 9.52 µM (active); in [4], 21.3 µM (active); in [7] it was 23.9 µM (active). The Potency entry in experiment [6] was “inactive”.
For `CCC1=C[C@@H]2CN(C1)Cc1c([nH]c3ccccc13)[C@@](C(=O)OC)(c1cc3c(cc1OC)N(C)[C@H]1[C@@](O)(C(=O)OC)[C@H](OC(C)=O)[C@]4(CC)C=CCN5CC[C@]31[C@@H]54)C2`, the Potency result in experiment [1], in experiment [2], in experiment [4], in [6], in experiment [7] and in [8] was “inactive” each time.
For the compound `CC(C)n1nc(-c2cc3cc(O)ccc3[nH]2)c2c(N)ncnc21`, in experiment [1], the Potency was 23.9 µM (active). Further, the Potency entry in experiment [2], in [4], in experiment [6], in [7] and in experiment [8] was “inactive” throughout.
Take `Cc1oc(-c2ccccc2)nc1CCC(=O)c1ccc(CC2SC(=O)NC2=O)cc1` (stereo not given): the Potency entry in experiment [1], in experiment [10], in experiment [9], in experiment [3], in experiment [4] and in experiment [6] was “inactive” each time. The Potency entry in experiment [7], in [5] and in experiment [8] was “inactive” in each case.
For `[Cl][Bi]([Cl])([c]1ccccc1)([c]1ccccc1)[c]1ccccc1`, the Potency in [1] is 6.13 µM (active); in experiment [10], 7.71 µM (active); in experiment [9], 3.07 µM (active); in [4], 43.4 µM (active); in experiment [7] it was 15.4 µM (active); in [5] it was 12.1 µM (active). For the same compound, in [8], the Potency is 27.1 µM (active).
Take `CN(C)C(=O)C1(N2CCCCC2)CCN(CC[C@@]2(c3ccc(Cl)c(Cl)c3)CN(C(=O)c3ccccc3)CCO2)CC1`: the Potency in [1] is 18.2 µM (active); in experiment [10], 36.3 µM (active); in [9] it was 11.5 µM (active); in experiment [3] it was 16.2 µM (active); in experiment [4] it was 45.8 µM (active); in [7] it was 45.8 µM (active). Also, the Potency in experiment [5] is 64.1 µM (active); in experiment [8], 50.9 µM (active). In addition, the Potency result in [6] was “inactive”.
For the compound `CCCC(=O)OC[C@@H](OC(=O)CCC)[C@@H](OC(=O)CCC)[C@H](Cn1c2nc(=O)[nH]c(=O)c-2nc2cc(C)c(C)cc21)OC(=O)CCC`, the Potency in experiment [1] is 19 µM (active); in experiment [2], 21.3 µM (active); in [4] it was 21.3 µM (active); in experiment [7], 19 µM (active). Moreover, the Potency entry in [6] and in experiment [8] was “inactive” throughout.
Turning to `O=C(OCC(COC(=O)c1ccccc1)(COC(=O)c1ccccc1)COC(=O)c1ccccc1)c1ccccc1`, the Potency result in [1], in experiment [10], in experiment [6], in [7], in experiment [5] and in [8] was “inactive” each time. Further, the values for the Potency in experiment [9] and in [3] were 48.9 µM (active) and 24.5 µM (active), respectively.
`O=CC=C(c1ccccc1)c1ccccc1`: the Potency entry in [1], in [10], in experiment [4], in experiment [6], in experiment [5] and in [8] was “inactive” throughout. Also, the Potency in experiment [9] is 17.5 µM (active).
As to `C[C@H]1[C@H]2CC[C@H]3[C@@H]4CC=C5C[C@@H](N(C)C)CC[C@]5(C)[C@H]4CC[C@]23CN1C`, the Potency result in [1], in [2], in experiment [4], in [6], in experiment [5] and in experiment [8] was “inactive” throughout.
